Laboratory results taken from PubChem BioAssay (NCATS).
Inconclusive results are not listed. Where a call stands in place of a potency, no number is given. A number with no mark means an inactive call. Calls of active or inactive are those of the source. Calls follow the shape of the dose curve; as a rule, active = well fitted curve in the direction sought with a large enough effect; inconclusive = small, poorly fitted or top-dose-only effect, or another doubt; inactive = no such curve, though single readings can be large; an effect the other way counts as inactive or inconclusive.

Legend:
[1] = target: Aldehyde dehydrogenase, mitochondrial (Homo sapiens) (UniProt P05091); test: qHTS for Inhibitors of the Aldehyde Dehydrogenase Family (ALDH2) Primary screen (AID 2061308); also: nearly all actives have a fitted effect of over 55% in size
[2] = target: Retinaldehyde dehydrogenase 3 (Homo sapiens) (UniProt P47895); test: qHTS for Inhibitors of the Aldehyde Dehydrogenase Family (ALDH1A3) Confirmatory screens (AID 2061311); also: nearly all actives have a fitted effect of over 60% in size; also: potency is read from the fitted curve at half-maximal effect
[3] = target: Retinaldehyde dehydrogenase 3 (Homo sapiens) (UniProt P47895); test: qHTS for Inhibitors of the Aldehyde Dehydrogenase Family (ALDH1A3) Primary screen (AID 2061315)
[4] = target: Retinal dehydrogenase 2 (Homo sapiens) (UniProt O94788); test: qHTS for Inhibitors of the Aldehyde Dehydrogenase Family (ALDH1A2) Confirmation screens (AID 2061314); also: nearly all actives have a fitted effect of over 65% in size; also: potency is read from the fitted curve at half-maximal effect
[5] = target: Aldehyde dehydrogenase 1A1 (Homo sapiens) (UniProt P00352); test: qHTS for Inhibitors of the Aldehyde Dehydrogenase Family (ALDH1A1) Confirmatory screens (AID 2061316); also: nearly all actives have a fitted effect of over 65% in size; also: potency is read from the fitted curve at half-maximal effect

C=C1/C(=C/C=C2\CCC[C@]3(C)[C@@H]([C@H](C)/C=C/C(=O)C4CC4)CC[C@@H]23)C[C@@H](O)C[C@@H]1O
Potency [1]: inactive

COc1ccc(C2NC(=O)c3ccccc3N2)cc1COc1ccc(NC(C)=O)cc1 (centres undefined)
Potency [1]: inactive | Potency [2]: inactive | Potency [3]: inactive

Oc1cc(NCc2ccc(F)cc2)cc2cccnc12
Potency [1]: inactive | Potency [2]: 1.59 µM (active) | Potency [4]: inactive | Potency [5]: 7.12 µM (active)

CC(C)(C)OC(=O)N1CCN(c2ccc(NCc3occc3-c3ccc(C#N)cc3)cc2)CC1
Potency [1]: inactive | Potency [2]: 20.1 µM (active) | Potency [4]: 12.7 µM (active) | Potency [5]: 11.3 µM (active)

Cc1ccc(CNc2ccc(N3CCNCC3)cc2)cc1
Potency [1]: inactive | Potency [2]: 14.2 µM (active) | Potency [4]: 10.1 µM (active) | Potency [5]: 11.3 µM (active)

COc1ccc(-c2ccc(=O)n(CC(=O)NCCc3ccccc3)n2)cc1
Potency [1]: inactive | Potency [2]: 1.58 µM (active) | Potency [4]: 15.8 µM (active) | Potency [3]: inactive | Potency [5]: inactive

Oc1ccc(CNc2cc(Cl)ccn2)c2cccnc12
Potency [1]: inactive | Potency [2]: 3.57 µM (active) | Potency [4]: 12.7 µM (active) | Potency [5]: 8.96 µM (active)

Nc1cccc(CNc2ccc(S(=O)(=O)Nc3nccs3)cc2)c1O
activity change, negative = inhibition [1]: 2.56% [at 11.2 µM] | Potency [2]: 10.1 µM (active) | Potency [4]: inactive | activity change, negative = inhibition [3]: -14.8% [at 11.2 µM] | Potency [5]: 11.3 µM (active)

CNc1ncc(-c2cccc3ccccc23)o1
Potency [1]: inactive | Potency [2]: 25.2 µM (active) | Potency [4]: 10.1 µM (active) | Potency [3]: inactive

C/C=C/c1ccc2oc(-c3ccc(O)c(OC)c3)c(C)c2c1
Potency [1]: inactive | Potency [2]: 1.01 µM (active) | Potency [4]: 25.1 µM (active) | Potency [5]: 17.9 µM (active)

N[C@@H]1CCN(c2cnc3c(O)ccc(C(=O)O)c3c2)C1
Potency [1]: inactive | Potency [2]: 12.7 µM (active) | Potency [4]: 25.2 µM (active) | Potency [3]: inactive | Potency [5]: inactive

CC(=O)N1CCN(c2ccc(NCc3cccc(C)c3)cc2)CC1
Potency [1]: inactive | Potency [2]: 20.1 µM (active) | Potency [4]: 12.7 µM (active) | Potency [5]: 12.7 µM (active)

COc1ccc(C(=O)N(Cc2ccccc2)Cc2ccco2)c(O)c1
Potency [1]: inactive | Potency [2]: 14.2 µM (active) | Potency [4]: 25.2 µM (active) | Potency [3]: inactive

NNc1ccc(NC(=O)c2cccs2)cn1
Potency [1]: inactive | Potency [2]: 11.3 µM (active) | Potency [3]: inactive

C=CCNc1nnc(-c2cccc3ccccc23)o1
Potency [1]: inactive | Potency [2]: 10.1 µM (active) | Potency [4]: 8.96 µM (active) | Potency [5]: 7.98 µM (active)

c1c[nH]c(C2CCN(c3ncc(-c4ccc5c(c4)OCCCO5)s3)CC2)n1
Potency [1]: inactive | Potency [2]: 5.04 µM (active) | Potency [4]: 4 µM (active) | Potency [3]: inactive | Potency [5]: 1.79 µM (active)

Cc1ccnc(NC(=S)N[C@@H]2CCN(c3cccc(C(F)(F)F)c3)C2)c1
Potency [1]: inactive | Potency [2]: inactive | Potency [3]: inactive

CNC(=O)C1=C(C)NC(Nc2nc3ccccc3o2)=NC1c1[nH]ncc1Cl (centres undefined)
Potency [1]: inactive | Potency [2]: inactive | Potency [3]: inactive

Cc1ccc(CNc2cccc(N3CCCCC3)c2)cc1
Potency [1]: inactive | Potency [2]: 22.5 µM (active) | Potency [3]: inactive

CC(=O)N1CCN(c2ccc(NCc3ccccc3)cc2)CC1
Potency [1]: inactive | Potency [2]: 12.7 µM (active) | Potency [4]: 11.3 µM (active) | Potency [5]: 10.1 µM (active)

N#CN1CCC(NS(=O)(=O)c2ccc(C(F)(F)F)cc2)CC1
Potency [1]: inactive | Potency [2]: inactive | Potency [4]: 12.7 µM (active) | Potency [3]: inactive | Potency [5]: inactive

O=C1CCCC2=C1C1(CCC1)N=C(Nc1nc3ccccc3o1)N2
Potency [1]: inactive | Potency [2]: 12.7 µM (active) | Potency [4]: 7.98 µM (active) | Potency [3]: inactive | Potency [5]: inactive

O=C(O)c1ccc(O)c2ncc(NC3CCNC3)cc12 (centres undefined)
Potency [1]: inactive | Potency [2]: inactive | Potency [4]: 3.57 µM (active) | Potency [3]: inactive | Potency [5]: inactive

CN1CCN(c2ccc(NC(=O)c3cccs3)cn2)CC1
Potency [1]: inactive | Potency [2]: 22.5 µM (active) | Potency [4]: 12.7 µM (active) | Potency [3]: inactive

Cc1ccc(S(=O)(=O)Nc2cccc3ccc[n+](C)c23)cc1
Potency [1]: inactive | Potency [2]: 10.1 µM (active) | Potency [4]: 25.2 µM (active) | Potency [3]: inactive

Cc1ccc2nc3sc(C(=O)N4CCOCC4)cc3cc2c1
Potency [1]: inactive | Potency [2]: 25.2 µM (active) | Potency [3]: inactive

CN(C)c1cccc(-c2cnc(N3CCC(C(N)=O)CC3)nc2)c1
Potency [1]: inactive | Potency [2]: 22.5 µM (active) | Potency [4]: 12.7 µM (active) | Potency [5]: 11.3 µM (active)

COc1ccc(CNc2ccc(S(=O)(=O)Nc3nccs3)cc2)cc1O
Potency [1]: inactive | Potency [2]: 5.65 µM (active) | Potency [4]: 6.34 µM (active) | Potency [3]: inactive | Potency [5]: 7.12 µM (active)

CCN(CC)C(=O)CC(c1ccc2c(c1)OCO2)c1c(O)cc(OC)cc1OC (centres undefined)
Potency [1]: inactive | Potency [2]: inactive | Potency [4]: inactive | Potency [3]: inactive

COc1ccc(Nc2cc(O)c3ncccc3c2)cc1
Potency [1]: inactive | Potency [2]: 0.0357 µM (active) | Potency [4]: inactive | Potency [5]: inactive
